From PubChem BioAssay (Tox21)
Records with an inconclusive call do not appear. A number with no mark means an inactive call. Calls of active or inactive are those of the source. The call rests on the fitted dose curve; in most records, active means well fitted curve in the direction sought with a large enough effect in the repeat runs; inconclusive means weak or mixed curves; inactive means no such curve, though single readings can be large; an effect the other way counts as inactive or inconclusive.

target: Cytochrome P450 1A2 (Homo sapiens) (UniProt P05177); experiment: Cytochrome P450 Family 1 Subfamily A Member 2 (CYP1A2) small molecule antagonists: luciferase reporter qHTS assay (AID 1671199); details: P450-Glo CYP1A2 enzyme, luciferin luminescence, 1 h; series mostly up to 53 µM; activity change, negative = inhibition: at the top concentration
How it was run: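 Enzymatic CYP1A2 assay, human, luminescent: 10 min compound–enzyme–substrate preincubation, 1 h NADPH-dependent turnover, 20 min detection step, room temperature throughout. Reduced light indicates lower CYP1A2 activity.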
Further: nearly all actives have a fitted effect of over 50% in size.
On the % scale 0 is the no-effect control and ±100 the full control effect; potency means the concentration at half of the fitted maximal effect.

Chain of Cytochrome P450 1A2 (Homo sapiens) (P05177 whole entry, looked up): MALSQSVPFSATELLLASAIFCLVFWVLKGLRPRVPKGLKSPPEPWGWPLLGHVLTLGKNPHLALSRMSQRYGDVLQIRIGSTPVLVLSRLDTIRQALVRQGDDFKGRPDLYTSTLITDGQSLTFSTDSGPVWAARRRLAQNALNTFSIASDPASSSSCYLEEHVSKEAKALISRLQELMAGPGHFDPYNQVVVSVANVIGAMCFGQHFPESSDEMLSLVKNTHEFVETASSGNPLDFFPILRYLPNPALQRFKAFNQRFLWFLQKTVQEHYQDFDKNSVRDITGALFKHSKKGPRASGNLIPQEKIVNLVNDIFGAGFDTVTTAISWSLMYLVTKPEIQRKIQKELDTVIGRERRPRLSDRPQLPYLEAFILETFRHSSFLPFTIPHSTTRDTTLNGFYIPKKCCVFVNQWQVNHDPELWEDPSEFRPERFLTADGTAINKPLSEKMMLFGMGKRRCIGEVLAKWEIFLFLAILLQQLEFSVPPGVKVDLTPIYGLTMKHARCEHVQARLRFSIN

| SMILES | activity change, negative = inhibition | Potency |
| --- | --- | --- |
| Cc1ccccc1S(=O)(=O)O | -32.2% [at 115 µM] |  |
| O=S(=O)(Oc1ccc(Cl)cc1)c1ccccc1 |  | 5.64 µM (active) |
| CNC(=O)CN(CCN(CCN(CC(=O)[O-])CC(=O)NC)CC(=O)[O-])CC(=O)[O-].O.[Gd+3] | 16.3% |  |
| C=CCOC(=O)CCC1CCCCC1 | -14.4% [at 115 µM] |  |
| O[C@@H](COc1cccc2ncccc12)CN1CCN(C2c3ccccc3[C@@H]3[C@H](c4ccccc42)C3(F)F)CC1 (stereo not given in full) |  | 15.5 µM (active) |
| O=C1CCC(=O)O1 | -6.09% [at 115 µM] |  |
| CCCCC(CC)COC(=O)CCCCCCCCC(=O)OCC(CC)CCCC (stereo not given) |  | 39.9 µM (active) |
| CCNc1cc(O)ccc1C |  | 12.5 µM (active) |
| CC1CCC(=O)C1=O (stereo not given) | -22.7% [at 115 µM] |  |
| C=C(C)C(=O)OCCO | -9.79% [at 115 µM] |  |
| Cc1c(N)cccc1[N+](=O)[O-] |  | 32.2 µM (active) |
| CC1=CC=C(C(C)C)CC1 |  | 31.7 µM (active) |
| CCN(CC)c1ccc2c(-c3ccccc3C(=O)O)c3ccc(=[N+](CC)CC)cc-3oc2c1 |  | 35.6 µM (active) |
| NCCCN1CCOCC1 | -19.6% [at 115 µM] |  |
| CCOc1ccc(N=Nc2ccc(/C=C/c3ccc(N=Nc4ccc(OCC)cc4)cc3S(=O)(=O)O)c(S(=O)(=O)O)c2)cc1 |  | 27.8 µM (active) |
| CN1CCC(N(Cc2cccs2)c2ccccc2)CC1 | -0.925% |  |
| COc1ccc(C(=O)c2ccc(OC)cc2O)c(O)c1 |  | 0.402 µM (active) |
| O=C(O)c1ccc(S(=O)(=O)O)cc1C(=O)O | 6.45% [at 115 µM] |  |
| O=C(OCCCCCCOC(=O)c1ccccc1)c1ccccc1 |  | 3.17 µM (active) |
| C=C(C)C(=O)OCC | -24.8% [at 115 µM] |  |

| SMILES | activity change, negative = inhibition | Potency |
| --- | --- | --- |
| CCO[C@H](Cc1ccc(OCCc2ccc(OS(C)(=O)=O)cc2)cc1)C(=O)O | 3.79% |  |
| O=[N+]([O-])c1ccc(NCCO)c(OCCO)c1 |  | 17.9 µM (active) |
| CCC(C)(C)CC | -11.5% [at 115 µM] |  |
| CCO[Si](CCCCl)(OCC)OCC | -4.51% [at 115 µM] |  |
| CCN(CC)CCNc1ccc(CNC=O)c2sc3ccc(OC)cc3c(=O)c12 |  | 22.4 µM (active) |
| CCOc1ccc(N)c([N+](=O)[O-])c1 |  | 1.78 µM (active) |
| CN1Cc2cc(C(=O)N3CCC(C4CCNCC4)CC3)ccc2NC(CC(=O)O)C1=O (stereo not given) | 15.7% |  |
| O=C(OCCc1ccccc1)c1ccccc1 |  | 20 µM (active) |
| CC(C)(CO)[N+](=O)[O-] | -13.3% [at 115 µM] |  |
| Nc1c(CC(=O)O)cccc1C(=O)c1ccc(Br)cc1 | -20.8% |  |
| O=P(O)(OCc1ccccc1)OCc1ccccc1 | -18% [at 115 µM] |  |
| COCCCN1CCC(NC(=O)c2cc(Cl)c(N)c3c2OCC3)CC1 | 11% |  |
| CN1CCN(C(c2ccccc2)c2ccccc2)CC1 | 11.9% |  |
| Nc1ccc(N)c2c1C(=O)c1ccccc1C2=O |  | 0.399 µM (active) |
| Cn1c(=O)cc(Oc2ccc(F)cc2F)c2cnc(NCC(C)(C)O)nc21 |  | 28.3 µM (active) |
| CCOC(=O)C(F)(F)F | -22.2% [at 115 µM] |  |
| COc1cc2nc(N(C)CCCNC(=O)C3CCCO3)nc(N)c2cc1OC (stereo not given) | -7.9% |  |
| O=C(O)C1(C(=O)O)CCC1.[NH2-].[NH2-].[Pt+2] |  | 13.8 µM (active) |
| CC(=O)[O][Al][O]C(C)=O | -13.8% [at 115 µM] |  |
| COc1cc(Cl)c(OC)cc1N |  | 5.03 µM (active) |

target: Voltage-gated inwardly rectifying potassium channel KCNH2 (Homo sapiens) (UniProt Q12809); experiment: Human Ether-a-go-go-Related Gene (hERG) channel small molecule antagonists: fluorescence cell-based qHTS assay (AID 1671200); details: hERG-U2OS cells, FluxOR thallium flux fluorescence; series mostly up to 76.8 µM; activity change, negative = inhibition: at the top concentration;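 on activity change, negative = inhibition: hERG-expressing U2OS cells given a thallium stimulus after FluxOR II dye loading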
How it was run: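 Kinetic two-minute fluorescence traces, sampled at 1 s, were collected following thallium stimulus of U2OS cells (1000 per well) that had been cultured overnight at 37 C and loaded with FluxOR II.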

Chain of Voltage-gated inwardly rectifying potassium channel KCNH2 (Homo sapiens) (Q12809 whole entry, looked up): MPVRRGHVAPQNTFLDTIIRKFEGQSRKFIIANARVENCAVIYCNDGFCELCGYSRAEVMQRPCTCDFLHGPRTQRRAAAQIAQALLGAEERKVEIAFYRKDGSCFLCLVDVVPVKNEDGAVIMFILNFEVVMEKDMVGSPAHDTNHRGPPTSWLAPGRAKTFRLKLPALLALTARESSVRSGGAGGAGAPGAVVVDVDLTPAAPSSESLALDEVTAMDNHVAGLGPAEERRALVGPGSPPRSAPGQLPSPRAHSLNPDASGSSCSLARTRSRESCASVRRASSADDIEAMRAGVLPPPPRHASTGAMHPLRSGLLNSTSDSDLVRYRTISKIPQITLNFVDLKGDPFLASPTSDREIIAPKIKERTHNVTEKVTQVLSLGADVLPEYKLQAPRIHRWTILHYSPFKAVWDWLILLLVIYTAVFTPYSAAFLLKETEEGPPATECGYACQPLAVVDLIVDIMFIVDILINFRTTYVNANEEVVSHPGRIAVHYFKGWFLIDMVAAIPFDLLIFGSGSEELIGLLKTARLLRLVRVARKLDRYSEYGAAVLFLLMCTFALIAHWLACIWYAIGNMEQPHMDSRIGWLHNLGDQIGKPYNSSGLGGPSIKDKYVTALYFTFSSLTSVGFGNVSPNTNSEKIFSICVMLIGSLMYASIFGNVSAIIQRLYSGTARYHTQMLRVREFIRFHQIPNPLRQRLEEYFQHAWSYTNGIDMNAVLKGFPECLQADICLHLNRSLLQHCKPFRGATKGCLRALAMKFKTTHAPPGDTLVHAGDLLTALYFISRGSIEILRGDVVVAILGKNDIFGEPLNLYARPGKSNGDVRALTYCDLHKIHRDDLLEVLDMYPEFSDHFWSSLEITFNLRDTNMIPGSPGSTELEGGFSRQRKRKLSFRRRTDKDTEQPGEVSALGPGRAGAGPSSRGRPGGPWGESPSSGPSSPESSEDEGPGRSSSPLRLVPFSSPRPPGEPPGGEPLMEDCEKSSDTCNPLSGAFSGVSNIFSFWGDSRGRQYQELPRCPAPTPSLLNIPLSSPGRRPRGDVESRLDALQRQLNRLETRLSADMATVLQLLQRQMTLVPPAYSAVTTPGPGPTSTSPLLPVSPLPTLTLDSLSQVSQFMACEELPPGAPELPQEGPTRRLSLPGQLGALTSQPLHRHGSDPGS

| SMILES | activity change, negative = inhibition | Potency |
| --- | --- | --- |
| Cc1ccccc1S(=O)(=O)O | 4.35% |  |
| O=S(=O)(Oc1ccc(Cl)cc1)c1ccccc1 | -14.8% |  |
| CNC(=O)CN(CCN(CCN(CC(=O)[O-])CC(=O)NC)CC(=O)[O-])CC(=O)[O-].O.[Gd+3] | -1.07% [at 35.3 µM] |  |
| C=CCOC(=O)CCC1CCCCC1 | -10.6% |  |
| O[C@@H](COc1cccc2ncccc12)CN1CCN(C2c3ccccc3[C@@H]3[C@H](c4ccccc42)C3(F)F)CC1 (stereo not given in full) |  | 10.7 µM (active) |
| O=C1CCC(=O)O1 | -2.14% |  |
| CCCCC(CC)COC(=O)CCCCCCCCC(=O)OCC(CC)CCCC (stereo not given) | 1.68% |  |
| CCNc1cc(O)ccc1C | 1.47% |  |
| CC1CCC(=O)C1=O (stereo not given) | 3.08% |  |
| C=C(C)C(=O)OCCO | 4.15% |  |
| Cc1c(N)cccc1[N+](=O)[O-] | 4.04% |  |
| CC1=CC=C(C(C)C)CC1 | 2.85% |  |
| CCN(CC)c1ccc2c(-c3ccccc3C(=O)O)c3ccc(=[N+](CC)CC)cc-3oc2c1 | -21.3% |  |
| NCCCN1CCOCC1 | 1.54% |  |
| CCOc1ccc(N=Nc2ccc(/C=C/c3ccc(N=Nc4ccc(OCC)cc4)cc3S(=O)(=O)O)c(S(=O)(=O)O)c2)cc1 | 2.79% |  |
| CN1CCC(N(Cc2cccs2)c2ccccc2)CC1 |  | 2.68 µM (active) |
| COc1ccc(C(=O)c2ccc(OC)cc2O)c(O)c1 | -17% |  |
| O=C(O)c1ccc(S(=O)(=O)O)cc1C(=O)O | 16.4% |  |
| O=C(OCCCCCCOC(=O)c1ccccc1)c1ccccc1 | -14.2% |  |
| C=C(C)C(=O)OCC | 1.61% |  |

| SMILES | activity change, negative = inhibition | Potency |
| --- | --- | --- |
| CCO[C@H](Cc1ccc(OCCc2ccc(OS(C)(=O)=O)cc2)cc1)C(=O)O | 1.47% [at 35.3 µM] |  |
| O=[N+]([O-])c1ccc(NCCO)c(OCCO)c1 | -2.43% |  |
| CCC(C)(C)CC | 7.54% |  |
| CCO[Si](CCCCl)(OCC)OCC | 1.01% |  |
| CCN(CC)CCNc1ccc(CNC=O)c2sc3ccc(OC)cc3c(=O)c12 | -15.2% |  |
| CCOc1ccc(N)c([N+](=O)[O-])c1 | 4.66% |  |
| CN1Cc2cc(C(=O)N3CCC(C4CCNCC4)CC3)ccc2NC(CC(=O)O)C1=O (stereo not given) | 5.97% [at 35.3 µM] |  |
| O=C(OCCc1ccccc1)c1ccccc1 | -21% |  |
| CC(C)(CO)[N+](=O)[O-] | 0.142% |  |
| Nc1c(CC(=O)O)cccc1C(=O)c1ccc(Br)cc1 | -15.7% [at 35.3 µM] |  |
| O=P(O)(OCc1ccccc1)OCc1ccccc1 | 4.41% |  |
| COCCCN1CCC(NC(=O)c2cc(Cl)c(N)c3c2OCC3)CC1 | -4.73% [at 35.3 µM] |  |
| CN1CCN(C(c2ccccc2)c2ccccc2)CC1 | -25.7% [at 35.3 µM] |  |
| Nc1ccc(N)c2c1C(=O)c1ccccc1C2=O | 2.42% |  |
| Cn1c(=O)cc(Oc2ccc(F)cc2F)c2cnc(NCC(C)(C)O)nc21 | -11.1% |  |
| CCOC(=O)C(F)(F)F | 1.28% |  |
| COc1cc2nc(N(C)CCCNC(=O)C3CCCO3)nc(N)c2cc1OC (stereo not given) | 1.3% [at 35.3 µM] |  |
| O=C(O)C1(C(=O)O)CCC1.[NH2-].[NH2-].[Pt+2] | -2.63% [at 35.3 µM] |  |
| CC(=O)[O][Al][O]C(C)=O | -0.058% |  |
| COc1cc(Cl)c(OC)cc1N | 1.67% |  |
